In the library only some 8.9% were active in any assay of this set; here they are far more common.
D1 mod – allosteric modulators of human D1 dopamine receptor. P21728. HEK293 D1, CRE-luciferase, dopamine EC30 potentiation; actives deviate in either direction. B-score at 10 µM. 58,000 compounds, 5.9% hits;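 active = luminescence count or its row- and column-corrected plate score outside the 99.7% band of the plate's sample wells, on either side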
M1 antag – M1 muscarinic receptor (rat) antagonism | CHO-M1 cells, Fluo-4 calcium, ACh EC80 antagonist mode; hits give low values | B-score at 10 µM | 64,000 compounds, 3.4% hits | AID 628;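 active = calcium fluorescence response, raw or row-and-column corrected B-score, differing from the plate sample mean either way at a set confidence level, mostly lower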
Target sequence (P08482 whole entry, looked up): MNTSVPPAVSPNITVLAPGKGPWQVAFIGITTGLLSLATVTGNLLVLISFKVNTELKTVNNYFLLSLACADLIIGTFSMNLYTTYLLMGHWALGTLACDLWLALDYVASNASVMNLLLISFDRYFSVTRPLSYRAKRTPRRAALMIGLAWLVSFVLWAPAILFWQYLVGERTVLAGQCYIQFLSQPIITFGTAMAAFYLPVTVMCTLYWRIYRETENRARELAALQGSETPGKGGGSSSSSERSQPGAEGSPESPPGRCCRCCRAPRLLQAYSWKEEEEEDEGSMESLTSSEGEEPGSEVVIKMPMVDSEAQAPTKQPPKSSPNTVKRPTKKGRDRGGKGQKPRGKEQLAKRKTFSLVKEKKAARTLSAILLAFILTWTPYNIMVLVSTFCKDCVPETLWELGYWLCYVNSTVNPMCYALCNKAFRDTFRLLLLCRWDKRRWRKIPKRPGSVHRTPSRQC
M1 agonist – agonists of M1 muscarinic receptor; CHO-M1 cells, Fluo-4 calcium fluorescence, agonist mode; hits give high values; B-score at 10 µM; 64,000 compounds, 3% hits; AID 626;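 active = fluorescence rise, raw or as B-score row- and column-corrected plate score, outside the 99.7% band of its plate's samples, either direction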
mHtt clearance – mutant huntingtin protein clearance | HeLa Exon1htt(103Q)mCFP, aggregate imaging; zero = plate's median compound well | 47,000 compounds, 0.42% hits | AID 853 | inhibition, % at 1.5 µM;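 active = inhibition of aggregate fluorescence above about 70%, also judged a hit by eye on the cell image, limit read from the data, passing the limit was not always enough; inconclusive = no rule stated for this call; inactive = not judged a hit on image review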;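 also: cells exposed to compound for three days before fixation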
WNV protease inh – inhibitors of West Nile virus NS2B-NS3 protease | P06935 | WNV NS2B-NS3 protease, fluorogenic substrate Ex360/Em465; hits give low values | z-score (concentration not given with the values) | 65,000 compounds, 0.18% hits; in the data active = z-score below about -3
M1 antag confirm – M1 muscarinic receptor (rat) antagonism, confirmed; shares compounds with M1 antag; CHO-M1 cells, Fluo-4 calcium, ACh EC80 antagonism; hits give low values; calcium response (max-min fluorescence) at 10 µM; 1,700 compounds, 43% hits;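 active = calcium response below the same-plate mean of wells given acetylcholine alone at its 80%-effect dose, minus 3 SD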;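 also: raw fluorescence intensity difference in arbitrary instrument units and not normalized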
mGluR4 antag – mGluR4 (human) activity, M1 antagonist secondary assay; shares compounds with M1 antag; CHO-mGluR4 calcium flux, Fluo-4 fluorescence, glutamate EC80; hits give low values; fluorescence response (max-min) at 10 µM; 1,700 compounds, 0.9% hits;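 active = fluorescence response below the plate's average for near-maximal glutamate wells, less 3 SD of those wells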;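 also: raw unnormalized fluorescence span taken in the window right after glutamate addition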
D1 mod confirm – D1 receptor (human) allosteric modulation, confirmed; shares compounds with D1 mod; luminescence at 10 µM; 2,200 compounds, 88% hits; HEK293 D1 CRE-luciferase, dopamine EC30 potentiation; hits give high values; AID 642;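 active = luminescence in either of two replicates above the same-plate mean plus 3 SD of the low-dose dopamine control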
D1 no dopamine – secondary test of D1 modulators: activity without dopamine; shares compounds with D1 mod; HEK293 D1 CRE-luciferase, luminescence, no dopamine; hits give high values; luminescence at 10 µM; 1,900 compounds, 0.8% hits; in the data active = luminescence above about 3900
Isoprot counter – counter-screen for D1 modulators: isoproterenol response in HEK293 cells | shares compounds with D1 mod | HEK293 D1 CRE-luciferase, isoproterenol EC30 counter-screen | calls only at 10 µM | 2,200 compounds, 63% hits | AID 647;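 active = luminescence in either replicate above plate mean of wells with a partly effective reference agonist dose plus 3 SD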;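 also: isoproterenol raises cAMP through native beta-adrenoceptor Gs so signal bypasses D1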
* hit, by the source's call; i = inactive; ? = inconclusive; . = not tested or not shown; + = active, no number.

SMILES	D1 mod	M1 antag	M1 agonist	mHtt clearance	WNV protease inh	D1 mod confirm	D1 no dopamine	Isoprot counter	others
O=C1c2ccccc2C2(c3ccc(Cl)cc3)NCCN12 (configuration not stated)	-0.0792	-1.21	-0.284	.	0.27	.	.	.
CCCCn1c(=O)c(C(=O)Nc2cnccn2)c(O)c2ccccc21	6.77*	1.1	-0.691	.	-0.55	8352*	1312	i
Cc1nc2ccccc2c(=O)n1-c1cccnc1	-0.16	0.178	-0.744	-20.4	1.18	.	.	.
CCCCN1C(=O)NC(=O)C2(Cc3ccccc3N3CCOCC32)C1=O (configuration not stated)	-1.43	0.37	-0.352	27.0	0.41	.	.	.
CCC(=NCCC1=CCCCC1)c1c(O)[nH]c(=O)[nH]c1=O	5.42*	0.431	-1.29	.	-0.95	16104*	1808	+
N[C@@H](Cc1c[nH]c2ccccc12)c1nnc(SCc2ccc(F)cc2)o1	0.654	-0.448	0.133	-56.0	0.26	.	.	.
CN(C)c1ccc(CN2CC=C(c3ccc(F)cc3)CC2)cc1	-0.89	-5.74*	-0.00389	-44.9	-0.74	.	.	.	M1 antag confirm=469*;mGluR4 antag=237
C=COCCn1c(C)c(C(=O)OCC)c2cc(O)ccc21	-0.0146	-0.491	-0.546	.	-0.67	.	.	.
CN1CCN(C(=O)COc2ccc3ccccc3c2Br)CC1	-0.192	-0.339	0.00374	.	1.22	.	.	.
CC(=O)c1cccc(NC2=NCC(C)S2)c1 (configuration not stated)	5.63*	-0.246	0.946	-22.4	0.24	8688*	1744	+
CCOC(=O)C1=C(N)OC2=C(C(=O)CC(C)(C)C2)C12C(=O)Nc1ccccc12 (configuration not stated)	-0.72	-0.475	0.361	30.2	-0.42	.	.	.
Cc1c(N=Cc2c(O)n(CCc3ccccc3)c(=O)[nH]c2=O)c(=O)n(-c2ccccc2)n1C	0.0824	-4.06*	0.658	63.0	0.34	.	.	.	M1 antag confirm=243*;mGluR4 antag=236
CCC(=NC1CC1)c1c(O)n(C2CCCCC2)c(=O)[nH]c1=O	16.8*	0.0523	-0.264	-27.1	-1.53	12336*	1856	+
COC(=O)c1c(C)[nH]c(C(=O)C(Cc2ccccc2)N(C)C)c1C (configuration not stated)	9.72*	-0.133	-0.922	.	0.75	4780	1584	i
Cc1ccccc1NC1=NCCCS1	-1.03	-1.69	1.16	.	-0.00686	.	.	.
CC(C)[C@@]1(NC(=O)[C@@H]2C=C3c4cccc5[nH]cc(c45)C[C@H]3N(C)C2)O[C@@]2(O)[C@@H]3CCCN3C(=O)[C@H](Cc3ccccc3)N2C1=O	33.9*	0.729	60.2*	.	0.16	18320*	19392*	+
CCCCn1c(O)c(C(C)=NCCc2ccccc2)c(=O)[nH]c1=O	2.07	0.0216	0.324	?	-0.39	.	.	.
CCOC(=O)c1c(C)n(Cc2ccccc2)c2ccc(OCC(O)Cn3nc(C)nc3C)cc12 (configuration not stated)	4.51*	-1.47	1.95	.	-1.19	17284*	1904	+
CCCCN=Cc1c(O)n(-c2c(C)cc(C)cc2C)c(=O)[nH]c1=O	0.165	-0.631	-1.04	11.2	-0.15	.	.	.
CN1C(=O)c2ccccc2Sc2ccc(C(=O)N3CCC4(CC3)OCCO4)cc21	9.58*	0.174	0.316	-33.5	-0.34	5288	.	i
CCn1c(O)c(C(=O)CC2NCCc3ccccc32)c(=O)n(CC)c1=S (configuration not stated)	.	-1.54	-0.483	-18.4	0.81	.	.	.
N[C@@H](Cc1c[nH]c2ccccc12)c1nnc(SCc2ccc(Cl)cc2)o1	-1.04	-0.0338	0.0937	50.6	1.12	.	.	.
Fc1ccc(NC2=NCCS2)cc1Cl	4.06*	-0.137	-1.78	8.5	-0.84	11272*	1372	i
COc1ccc(N=C(C)c2c(O)n(C3CCCCC3)c(=O)[nH]c2=O)c(OC)c1	1.38	1.67	0.569	16.2	0.05	.	.	.
O=C1CC(N2CC=C(c3ccc(F)cc3)CC2)C(=O)N1c1ccc(F)cc1 (configuration not stated)	.	.	.	-16.6	.	.	.	.
SMILES	D1 mod	M1 antag	M1 agonist	mHtt clearance	WNV protease inh	D1 mod confirm	D1 no dopamine	Isoprot counter	others
CCCCn1c(O)c(C(C)=NC(C)c2ccccc2)c(=O)[nH]c1=O (configuration not stated)	9.74*	1.64	0.479	.	-0.29	17520*	1544	+
c1ccc2c(CN3CCCCCCC3)c[nH]c2c1	.	0.0312	-0.351	20.3	0.25	.	.	.
O=C(CCN1C(=O)COc2ccccc21)N1CCC2(CC1)OCCO2	3.78*	-1.67	0.731	-18.0	-0.55	5480	.	i
CC(=NCc1cccnc1)c1c(O)n(Cc2ccccc2)c(=O)[nH]c1=O	2.06	-0.249	0.17	.	-0.16	.	.	.
CCC1(CC)C(=O)NC(=NCCc2c[nH]c3ccccc23)NC1=O	4.8*	0.982	-0.0695	-5.5	0.59	6976*	1520	i
CC1(C)CN=C(Nc2nc3ccccc3s2)S1	2.92*	-0.366	2.76	.	0.65	8344*	1008	i
Cc1cc(C)c(C2=NOC(O)(C(F)(F)F)C2)c(=O)[nH]1 (configuration not stated)	.	0.276	-0.925	.	0.89	.	.	.
CCC(=NCc1cccnc1)c1c(O)n(Cc2ccccc2)c(=O)[nH]c1=O	4.82*	-1.4	-0.0939	-36.7	-1.57	11204*	1512	+
CCCCCCn1c(O)c(C=Nc2c(C)n(C)n(-c3ccccc3)c2=O)c(=O)[nH]c1=O	.	-1.75	0.0601	7.8	0.08	.	.	.
CCCCn1c(=O)c(C(=O)Nc2nc3ccccc3[nH]2)c(O)c2ccccc21	-0.534	0.254	-0.852	.	-0.5	.	.	.
CC(=O)c1c(O)n(C)c(=S)n(-c2ccccc2)c1=O	3.1*	0.699	0.418	.	-0.86	10036*	1820	i
CCc1ccccc1NC(=O)CSc1nnc([C@@H](N)Cc2c[nH]c3ccccc23)o1	0.613	0.771	-1.29	-5.7	-0.17	.	.	.
O=C1CN=C(c2ccccc2)c2oc3ccc(Br)cc3c2N1	7.4*	0.17	0.0178	40.9	0.13	15276*	.	+
CCCCOCCCn1c(N)c(C(=O)OCCOC)c2nc3ccccc3nc21	-1.03	-4*	3.24	26.0	0.79	.	.	.	M1 antag confirm=20.9*;mGluR4 antag=229

Bioassay records: PubChem BioAssay, several laboratories
